An excerpt weighted towards active compounds, which were near 19% of everything screened.
RORgamma inh: blocks mouse ROR gamma transcriptional activity | Potency, µM (doses to about 53.6 µM), for inactives: at the highest dose activity change, negative = inhibition, usual class: inhibitors | Drosophila S2 Gal4-RORgamma UAS-luciferase reporter, 20 h | P51450 | 5.4% of 310,000 active; also: nearly all actives have a fitted effect of over 60% in size
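Compounds are pin-transferred onto Drosophila Schneider cells expressing a copper-inducible Gal4–ROR gamma transactivation domain fusion. After 1 hr, copper sulfate is added to 700 uM final; luciferase is read 20 hr later.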
Gal4-VP16 FLuc: Gal4-VP16 reporter inhibition counter-screen; Potency, µM (doses to about 53.6 µM), for inactives: at the highest dose activity, negative = inhibition, hits mostly inhibitors; 3.5% of 310,000 active; Drosophila S2 Gal4-VP16 UAS-luciferase, luminescence, 20 h;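 also: Gal4-VP16 expression switched on by copper sulfate through the metallothionein promoter; nearly all actives have a fitted effect of over 50% in size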
TDP1 block: TDP1 (human) enzyme inhibition; Q9NUW8; recombinant TDP1, AlphaScreen DNA substrate cleavage; Potency, µM (titrated, usually from 130 µM), for the others: top-dose activity change, negative = inhibition, hits mostly inhibitors; 0.28% of 350,000 active; also: nearly all actives have a fitted effect of over 40% in size
Target sequence (Q9NUW8 whole entry, looked up): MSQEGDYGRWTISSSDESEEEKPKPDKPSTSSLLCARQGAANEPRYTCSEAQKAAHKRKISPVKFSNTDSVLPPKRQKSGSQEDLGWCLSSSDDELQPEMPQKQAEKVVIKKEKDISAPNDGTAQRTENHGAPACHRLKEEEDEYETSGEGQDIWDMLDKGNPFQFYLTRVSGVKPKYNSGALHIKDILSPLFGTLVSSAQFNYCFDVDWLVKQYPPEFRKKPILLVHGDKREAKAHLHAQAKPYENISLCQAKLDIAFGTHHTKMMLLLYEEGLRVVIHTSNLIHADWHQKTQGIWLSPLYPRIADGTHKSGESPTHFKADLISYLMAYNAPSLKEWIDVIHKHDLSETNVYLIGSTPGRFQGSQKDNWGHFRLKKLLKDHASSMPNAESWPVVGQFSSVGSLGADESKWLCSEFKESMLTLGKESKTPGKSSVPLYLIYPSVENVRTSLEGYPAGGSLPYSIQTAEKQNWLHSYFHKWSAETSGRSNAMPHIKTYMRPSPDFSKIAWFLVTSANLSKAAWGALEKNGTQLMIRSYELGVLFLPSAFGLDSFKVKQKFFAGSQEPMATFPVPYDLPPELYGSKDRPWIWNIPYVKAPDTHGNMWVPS
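Compounds were preincubated with Tdp1 (1 nM final) for 15 min at room temperature before substrate (15 nM final) started a 5 min reaction; beads (10 ug/ml final) were then added for 10 min before AlphaScreen detection.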
DT40 TDP1 CPT: growth inhibition of DT40 Tdp1-/-;hTDP1 cells with camptothecin (screen for TDP1 inhibitors); chicken DT40 Tdp1-/-;hTDP1 cells + 20 nM CPT, ATP luminescence, 48 h; Potency, µM (doses to about 46.2 µM), inactives show at the highest dose activity change, negative = growth inhibition, usual class: inhibitors; 12% of 420,000 active; also: nearly all actives have a fitted effect of over 55% in size
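Chicken DT40 Tdp1-/- cells complemented with human TDP1, 400 cells/well, exposed to compounds plus 20 nM camptothecin for at least 48 h at 37 C; viability read as ATP content by CellTiter-Glo luminescence.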
TDP1 cell noCPT: qHTS for Inhibitors of human tyrosyl-DNA phosphodiesterase 1 (TDP1): qHTS in cells in absence of CPT | DT40 Tdp1-/- hTDP1 cells, no CPT, ATP luminescence, 48 h | Potency, µM (doses to about 46.2 µM), without a hit: at the highest dose activity change, negative = growth inhibition, usual class: inhibitors | 15% of 420,000 active; also: nearly all actives have a fitted effect of over 55% in size
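Seeded 400 DT40-hTDP1 cells/well (vehicle DMSO, no 20 nM CPT); pinned compounds; ≥48 hr at 37 °C; CellTiter-Glo luminescence as viability measure.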
Active calls of the source: *; [ ] = dose if it differs, or a comment. Calls follow the shape of the dose curve; as a rule, active = well fitted curve in the direction sought with a large enough effect; inconclusive = small, poorly fitted or top-dose-only effect, or another doubt; inactive = no such curve, though single readings can be large; an effect the other way counts as inactive or inconclusive. % is scaled to controls: 0 for no effect and ±100 for the full control effect; potency is read from the fitted curve at half-maximal effect.

How did CCOC(=O)c1ccccc1NC(=O)Cc1c(C(=O)O)c(C)cn1C do in these assays?
TDP1 block: 2%; DT40 TDP1 CPT: -7%; TDP1 cell noCPT: -12%

How did O=C(NCC(c1cccnc1)N1CCN(c2ccccc2F)CC1)C(=O)Nc1ccc(F)cc1F (centres undefined) do in these assays?
TDP1 block: 6%; DT40 TDP1 CPT: inconclusive; TDP1 cell noCPT: 15µM*

Results for N#C/C(=C(/O)COC(=O)CCCNC(=O)c1ccc(Cl)cc1)c1nc2ccccc2[nH]1 ?
RORgamma inh: 11µM*; Gal4-VP16 FLuc: inconclusive; TDP1 block: 10%; DT40 TDP1 CPT: -10%; TDP1 cell noCPT: -18%

How did Cc1cc(-n2c(C)nc3ccccc3c2=O)ccc1NC(=O)c1ccc([N+](=O)[O-])cc1 do in these assays?
TDP1 block: -3%; DT40 TDP1 CPT: inconclusive; TDP1 cell noCPT: inconclusive

Results for CCOC(=O)c1c(NC(=O)CC2SC(N)=NC2=O)sc2c1CCCC2 (centres undefined) ?
RORgamma inh: inconclusive; Gal4-VP16 FLuc: -2%; TDP1 block: 4%; DT40 TDP1 CPT: inconclusive; TDP1 cell noCPT: -20%

What do the screens show for `CCOc1ccc(C(=O)NCC(=O)NCC(c2ccc(OC)cc2)N2CCCC2)cc1` (centres undefined)?
DT40 TDP1 CPT: -4%; TDP1 cell noCPT: 5%

What do the screens show for `Cn1cnnc1SC(C(=O)Nc1ccc(F)cc1)c1ccccc1` (centres undefined)?
RORgamma inh: -32%; Gal4-VP16 FLuc: -2%; TDP1 block: -2%; DT40 TDP1 CPT: 0%; TDP1 cell noCPT: -28%

What do the screens show for `O=C(Nc1cccc(-c2nc3cccnc3s2)c1)c1cccc(Br)c1`?
TDP1 block: -3%; DT40 TDP1 CPT: 8.2µM*; TDP1 cell noCPT: 8.2µM*

Results for CSc1nc(N)nc(C2CC2)n1 ?
RORgamma inh: -6%; Gal4-VP16 FLuc: -1%; TDP1 block: 6%; DT40 TDP1 CPT: 14%; TDP1 cell noCPT: 2%

What do the screens show for `CCOc1ccc(NC(=O)COC(=O)C2CC2C)cc1` (centres undefined)?
TDP1 block: 0%; DT40 TDP1 CPT: inconclusive; TDP1 cell noCPT: 18µM*

What do the screens show for `CCCCCc1ccc(-c2cn(CCCOCc3ccccc3)nn2)cc1`?
RORgamma inh: -10%; Gal4-VP16 FLuc: -8%; DT40 TDP1 CPT: inconclusive; TDP1 cell noCPT: 22µM*

Results for CC(Oc1ccc(F)cc1)C(=O)Nc1nc(-c2ccccn2)cs1 (centres undefined) ?
DT40 TDP1 CPT: 1.3µM*; TDP1 cell noCPT: 5.2µM*

What do the screens show for `Cc1cccc(N2CCN(C(=O)c3c(-c4ccccc4)noc3C)CC2)c1C`?
RORgamma inh: 1%; Gal4-VP16 FLuc: 0%; TDP1 block: 0%; DT40 TDP1 CPT: 2.9µM*; TDP1 cell noCPT: 1.5µM*

Results for OCCOC[C@H]1O[C@H](OCCO)[C@H](OCCO)[C@@H](OCCO)[C@@H]1OCCO (tested in a mixture with another compound) ?
RORgamma inh: 8%; Gal4-VP16 FLuc: -8%

How did CC(=O)c1cc2c(cc1N/C(=N/S(=O)(=O)c1ccc(C)cc1)c1ccc(Cl)cc1)OCO2 do in these assays?
RORgamma inh: 27%; Gal4-VP16 FLuc: 7%; TDP1 block: -4%; DT40 TDP1 CPT: inconclusive; TDP1 cell noCPT: -1%

How did CCN1C2=NCCCN2c2ccccc21 do in these assays?
RORgamma inh: -6%; Gal4-VP16 FLuc: -2%; TDP1 block: -4%; DT40 TDP1 CPT: -5%; TDP1 cell noCPT: -18%

Results for CC(C)Oc1ccc(C(=O)Nc2ccc(NC(=O)c3ccco3)c(Cl)c2)cc1 ?
RORgamma inh: 16%; Gal4-VP16 FLuc: -12%; TDP1 block: 0%; DT40 TDP1 CPT: inconclusive; TDP1 cell noCPT: inconclusive

How did c1ccc2c(c1)oc1c(NCC3CCCO3)ncnc12 (centres undefined) do in these assays?
RORgamma inh: inconclusive; Gal4-VP16 FLuc: -1%; TDP1 block: 5%; DT40 TDP1 CPT: inconclusive; TDP1 cell noCPT: 18µM*

Results for Cn1c(N)c(C(=O)COC(=O)c2ccccc2C(=O)c2ccc(Cl)cc2)c(=O)n(C)c1=O ?
TDP1 block: 3%; DT40 TDP1 CPT: inconclusive; TDP1 cell noCPT: 15µM*

What do the screens show for `COc1ccccc1-c1ccc(SCc2ccc(F)cc2)nn1`?
RORgamma inh: -28%; Gal4-VP16 FLuc: -9%; TDP1 block: -5%; DT40 TDP1 CPT: -18%; TDP1 cell noCPT: -2%

Results for COc1ccc(C)cc1N(CC(=O)Nc1cccnc1)S(=O)(=O)c1ccc(C)cc1 ?
RORgamma inh: 27%; Gal4-VP16 FLuc: 7%; TDP1 block: 4%; DT40 TDP1 CPT: inconclusive; TDP1 cell noCPT: inconclusive

Results for CCc1ccc(CNC(=O)C(CC)n2nc(C)c3c(C)n(-c4ccccc4)nc3c2=O)cc1 (centres undefined) ?
TDP1 block: 6%; DT40 TDP1 CPT: 23µM*; TDP1 cell noCPT: 16µM*

What do the screens show for `COc1cc(C(=O)N/N=C/c2cc([N+](=O)[O-])cs2)cc(OC)c1OC`?
RORgamma inh: 4µM*; Gal4-VP16 FLuc: inconclusive; TDP1 block: -5%; DT40 TDP1 CPT: 0.82µM*; TDP1 cell noCPT: 1µM*

How did CC(C)CC(=O)N[C@H](C(=O)N[C@H](C(=O)N[C@@H](CC(C)C)[C@H](O)CC(=O)N[C@@H](C)C(=O)N[C@@H](CC(C)C)[C@H](O)CC(=O)O)C(C)C)C(C)C do in these assays?
RORgamma inh: 9%[16.9 µM]; Gal4-VP16 FLuc: -2%[17 µM]; TDP1 block: 9%[21 µM]

What do the screens show for `Cc1cc(=O)[nH]c2ccc(O)cc12`?
DT40 TDP1 CPT: 0.35µM*; TDP1 cell noCPT: -1%

What do the screens show for `CCC(C(=O)NCc1ccccc1Cl)n1nc(C)c2sc3ccccc3c2c1=O` (centres undefined)?
TDP1 block: -3%; DT40 TDP1 CPT: 18µM*; TDP1 cell noCPT: inconclusive

How did c1ccc(-c2ccc(C3=Nn4c(nnc4-c4cccs4)SC3)cc2)cc1 do in these assays?
RORgamma inh: 28%; Gal4-VP16 FLuc: -18%; TDP1 block: 4%; DT40 TDP1 CPT: inconclusive; TDP1 cell noCPT: inconclusive

Results for C=CCOc1c(Cl)cc(CNCCCN2CCOCC2)cc1OC ?
RORgamma inh: -17%; Gal4-VP16 FLuc: 0%; DT40 TDP1 CPT: 23µM*; TDP1 cell noCPT: -77%

Results for CCn1c2ccccc2c2cc(/C=N/NC(=O)c3ccc(O)cc3)ccc21 ?
RORgamma inh: -2%; Gal4-VP16 FLuc: -19%; TDP1 block: 1%; DT40 TDP1 CPT: 23µM*; TDP1 cell noCPT: 26µM*

What do the screens show for `CS(=O)(=O)c1cccc(C(=O)Nc2nnc(C3=COCCO3)o2)c1`?
TDP1 block: -2%; DT40 TDP1 CPT: -18%; TDP1 cell noCPT: -2%

High-throughput results (PubChem BioAssay)
